Records with an inconclusive call do not appear. Active and inactive are the calls of the source. The call rests on the fitted dose curve; in most records, active means well fitted inhibition curve with a large enough effect; inconclusive means small, poorly fitted or top-dose-only effect; inactive means flat fitted curve, though single readings scatter.

In this assay the test system is NIH3T3. In words: qHTS assay to identify novel small-molecules to repurpose for Merkel cell carcinoma treatment (AID 1296009). Further: nearly all actives have a fitted effect of over 60% in size. The following applies: MCC and control cell lines, CellTiter-Glo viability, 72 h; at 44.8 µM (top of the series) unless noted. The text has this: MCC is a rare and aggressive neuroendocrine skin cancer with limited treatment options. Approximately 80% of MCCs have the Merkel cell polyomavirus (MCPyV) DNA integrated into the host genome (virus-positive: VP-MCC) and viral oncogenes drive oncogenesis. The remaining MCCs are virus-negative (VN-MCC) and are caused by UV mutagenesis. To identify novel treatments for VP-MCC and/or VN-MCC we screened three VP-MCC cell lines (WAGA, MKL-1, MKL-2), three VN-MCC cell lines (MCC-13, MCC-26, UISO), and four immortalized, non-transformed control cell lines (HaCaT, HEK293T, CRL7250, NIH-3T3) against ~2,400 compounds in the NCGC Pharmaceutical Collection (NPC) and ~1,900 compounds in the Mechanism Interrogation PlatE (MiPE). Using cell viability as a readout (CellTiter-Glo assay) we found both overlapping and distinct drugs that can be repurposed for the treatment of VP-MCC and VN-MCC.
A high-throughput screen was conducted in 1536-well white flat bottom plates (Corning) on a Kalypsys robotic system. Cell lines WAGA, MKL-1, MKL-2, MCC-13, MCC-26, UISO, HaCaT, HEK293T, CRL7250, and NIH-3T3 were screened against 2 small molecule annotated drug libraries NPC and MIPE in dose response (8 and 11 pt. respectively) measuring cell viability after 72 hours of incubation. […] A 1,536 pintool (Kalypsys) was used to transfer 23 nL of compound in DMSO to the 1,536-well assay plates. After 72 hr incubation at 37 degree celsius, 2.5 uL of CellTiter-Glo (Promega) was dispensed into each well using a BiorapTR. Plates were incubated at room temperature for 10 min, transferred to a ViewLux (PerkinElmer) and the luminescence was recorded using an exposure time of 2 seconds. Relative luminescence units (RLUs) were normalized to in-plate controls (no cells as a positive (cytotoxicity) control, DMSO as negative control) and the normalized data was processed using NCATS in-house software.
With `COc1cc(C(=O)OCC2=CCC3C(C(=O)O)=COC(O[C@@H]4O[C@H](CO)[C@@H](O)[C@H](O)[C@H]4O)C23)ccc1O` (stereo not given in full), the outcome was “inactive [at 17.4 µM]”. Take `C=Cc1cc2oc(-c3ccc(O)c(F)c3)nc2cc1O`: the result was inactive.

As for `CC/C=C\[C@H](O)[C@H](O)C1=C(C)C(=O)[C@]2(O1)C(=O)N[C@@](O)(C(=O)c1ccccc1)[C@@H]2O`, the outcome was “inactive [at 17.4 µM]”. Take `O=C(O)CCc1ccc(NCc2cccc3c2CCCN3CCOc2ccccc2)cc1F`: the result was inactive. With `C=C1C(=O)OC[C@H]2C(C(=O)O)=CC3CC(C)(C)C[C@@]132` (stereo not given in full), the call was inactive. Regarding `CC(=O)O[C@@H]1C(=O)C(C)=C(CCC(C)CC(=O)O)[C@@]2(C)CCCC(C)(C)C12` (stereo not given in full), the result was inactive.

For `C#CCCCn1cc(-c2cccc3c2N[C@@H](C)CC(=O)N3)cn1`, the molecule was classed as inactive. Next, `CC(C)NC(=O)c1ccc(C#Cc2ccncc2)cn1`: “inactive”; `CC(=O)/C=C/[C@H]1[C@](C)(O)[C@@H](O)[C@H](O)C2C(C)(C)CCC[C@@]21C` (stereo not given in full): “inactive”. For the molecule `CC1=CC(=O)C2C(C)(C)CCC[C@]2(C)[C@H]1CC[C@H](C)CC(=O)O` (stereo not given in full), the outcome was inactive.

Regarding `CC(=O)NCC1CN(c2ccc(-c3ccc(CNCc4cn[nH]n4)cc3)c(F)c2)C(=O)O1` (stereo not given), the outcome was inactive. `CC(C/C=C/C(C)(C)O)C1CCC(C)(O)C(O)C1` (stereo not given): the molecule was classed as inactive.

Regarding `C=C(C(=O)O)[C@@H]1CC[C@@]2(C)CC[C@@H](O)C(=C)C2C1` (stereo not given in full), the molecule was called inactive.

Regarding `C=C1CCC2C(C)(C(=O)O)CCCC2(C)C1CC/C(C)=C\CO` (stereo not given), the outcome was inactive. On to `COc1cc(/C=C/C(=O)OCC2OC(OC3(CO)OC(CO)C(O)C3O)C(O)C(O)C2O)ccc1O` (stereo not given), for which the outcome is “inactive [at 17.4 µM]”. Turning to `O=C(CCc1ccccc1)c1c(O)c([C@@H]2O[C@H](CO)[C@@H](O)[C@H](O)[C@H]2O)c(O)c([C@@H]2O[C@H](CO)[C@@H](O)[C@H](O)[C@H]2O)c1O`, the outcome was “inactive [at 17.4 µM]”. In the case of `N#Cc1cccc(-c2nc(-c3cccnc3)no2)c1`, the outcome is “inactive [at 17.4 µM]”. As for `C=C1CCC2[C@@](C)(C(=O)O)CCC[C@@]2(C)[C@@H]1CCc1ccoc1` (stereo not given in full), the result was inactive. Turning to `CC1(C)C2CC[C@@]34CC(CC[C@H]3[C@]2(C)CC[C@@H]1O[C@@H]1O[C@H](CO)[C@@H](O)[C@H](O)[C@H]1O)[C@](C)(O)C4` (stereo not given in full), the outcome is “inactive [at 17.4 µM]”.

`CC[C@H](NC(=O)c1c(O)c(-c2ccccc2)nc2ccccc12)c1ccccc1`: the result was inactive.

Take `COc1c2c(c(C)c3c1C(=O)OC3)OC1(C)CC(O)C34OC(OC)(CCC3(C)C1C2)OC4(C)CO` (stereo not given): the outcome is “inactive [at 17.4 µM]”. `COc1cc(O)cc(C)c1C(=O)O[C@H]1[C@@H](O)[C@@H](n2ccc(=O)[nH]c2=O)O[C@@H]1CO`: the outcome was “inactive [at 17.4 µM]”. On to `COc1ccc(CCC(=O)c2c(O)cc(O[C@@H]3O[C@H](CO)[C@@H](O)[C@H](O)[C@H]3O[C@@H]3O[C@@H](C)[C@H](O)[C@@H](O)[C@H]3O)cc2O)cc1O`, for which the molecule was classed as inactive.

Regarding `CCc1nnc(NS(=O)(=O)c2ccc(NC(=S)NC(=O)/C=C/c3ccc(F)cc3)cc2)s1`, the outcome was inactive. As to `COc1ccc(C2(O)c3c(ccc4c3OC(C)(CCC=C(C)C)C=C4)NC(=O)C2OC)cc1` (stereo not given), the outcome was “inactive [at 17.4 µM]”. Next, `CC(C)=CCC(O)[C@](C)(O)C1[C@H](O)C[C@@]2(C)C3CC=C4C(C[C@H](O)[C@@H](O[C@@H]5O[C@H](CO)[C@@H](O)[C@H](O)[C@H]5O)C4(C)C)[C@]3(C)C(=O)C[C@]12C` (stereo not given in full): “inactive [at 17.4 µM]”. Take `O=C(OC[C@H]1O[C@@H](Oc2ccccc2CO)[C@H](O)[C@@H](O)[C@@H]1O)c1ccccc1`: the result was inactive.

Regarding `CC(C)[C@@H](C(=O)O)N1Cc2c(cc(O)c3c2O[C@]2(C3)[C@H](C)CCC3C(C)(C)[C@H](O)[C@H](O)C[C@@]32C)C1=O` (stereo not given in full), the outcome was “inactive [at 17.4 µM]”. Turning to `CC(C)C1NC(=O)C(CC2(O)c3ccccc3N3C(=O)C(Cc4ccccc4)NC32)NC1=O` (stereo not given), the outcome was “inactive [at 17.4 µM]”. Consider `COc1cc(O)c2c(c1Cl)CC(C)OC2=O` (stereo not given), for which the molecule was classed as inactive.

In the case of `O=c1[nH]ccc2nc(-c3ccc(CN4CCC(c5nc(-c6ccccn6)n[nH]5)CC4)cc3)c(-c3ccccc3)cc12`, the outcome was inactive.

For the molecule `C/C=C/C(=O)OC1/C=C/C(O)C(OC(C)=O)CCC(=O)OC1C` (stereo not given), the outcome was inactive. On to `CC(O)C(=O)/C=C/C=C/C(=O)OC1C=C2COC(=O)C2(O)C2(C)CCCC(C)(C)C12` (stereo not given), for which the outcome is “inactive [at 17.4 µM]”.

In the case of `CC1=C2CC(O)(C(C)(C)O)C(O[C@@H]3O[C@H](CO)[C@@H](O)[C@H](O)[C@H]3O)CC(C)C2CC1=O` (stereo not given in full), the outcome was “inactive [at 17.4 µM]”. Turning to `CC(=O)/C=C/C1(O)C(C)(C)CC(O)CC1(C)O` (stereo not given), the molecule was classed as inactive. Regarding `CC[C@@H](Nc1c(Nc2cccc(C(=O)N(C)C)c2O)c(=O)c1=O)c1ccc(C)o1`, the molecule was called inactive. With `C=C1CC[C@@H]2C(C)(C)CCC[C@@]2(C)[C@@H]1CC/C(=C/C(=O)OC)COC(C)=O`, the molecule was called inactive.

Regarding `C/C(=C\C(=O)C(C)C1CCC2C3=C(CCC21C)C1(C)CCC(=O)C(C)(C)C1(O)CC3)C(C)(C)O` (stereo not given), the outcome is “inactive [at 17.4 µM]”. With `O=C(O)c1ccnc2cc(-c3nc4ccccc4n3CCN3CCCCC3)sc12`, the molecule was classed as inactive. Turning to `COc1cc(/C=C/C(=O)O[C@H]2[C@H](O)[C@@H](CO)O[C@@]2(CO)O[C@H]2O[C@H](CO)[C@@H](O)[C@H](O)[C@H]2O)cc(OC)c1O`, the outcome is “inactive [at 17.4 µM]”.
